Assay results reported in PubChem BioAssay AID504683 (Southern Research Specialized Biocontainment Screening …, 2011).
Results with a measured potency or affinity are listed apart. Values without a mark were called inactive. How the calls were made is not given here.

Test: cytotoxicity control, cell-based, set 2 (AID 504683)
Conditions: THP-1 human monocytes; series mostly up to 100 µM; viability: at the top concentration

SMILES	viability
COC(=O)C1CC(=O)N(c2ccc(OCc3ccccc3Cl)cc2)C1 (stereo not drawn)	95.3%
O=C(/C=C\c1cccs1)N1CCN(Cc2ccc3c(c2)OCO3)CC1	87.9%
Cc1cc(=O)[nH]c(=S)[nH]1	114%
Cc1ccc(NC(=O)C2C3/C=C\CCCCC32)cc1C (stereo not drawn)	93%
O=C(CSc1ncccn1)NC1CCCCC1	110%
CCSc1nc(C)c(C)c(=O)[nH]1	100%
COc1cc(NC(=O)C/C(C)=N/NC(=O)c2ccccn2)c(OC)cc1Cl	99.3%
CC1CCN(C(=O)C2CCN(c3nnc(-n4cccc4)s3)CC2)CC1	90.2%
CC(=NCc1ccc2c(c1)OCO2)C1=C(O)c2ccccc2C1=O	96.5%
O=C(CSc1nc(O)cc(=O)[nH]1)Nc1ccccc1	103%
Cc1ccc(NC(=O)COC(=O)CCc2c[nH]c3ccccc23)cc1[N+](=O)[O-]	104%
CCOC(=O)COc1ccc(/C=C2\NC(=S)N(CC)C2=O)cc1	83.1%
O=C(CSc1nccc(=O)[nH]1)Nc1ccc(Oc2ccccc2)cc1	94.9%
Cc1[nH]c(=S)[nH]c(=O)c1C	101%
Cc1cc(=O)[nH]c(SCC(=O)Nc2ccccc2)n1	90.5%
O=C(CSc1nc2ccccc2c(=O)[nH]1)NC1CCCCC1	106%
O=c1[nH]c(=S)[nH]c2ccccc12	105%

SMILES	viability
COC(=O)C(C)Oc1ccc(Cc2ncc(C(F)(F)F)cc2Cl)cc1 (stereo not drawn)	102%
Cc1nc(SCC(=O)NC2CCCCC2)[nH]c(=O)c1C	113%
Cc1nc(SCc2ccccc2Cl)[nH]c(=O)c1C	97.9%
Cc1c[nH]c(=S)[nH]c1=O	113%
CCOC1OC(=O)C(Cl)=C1Nc1ccccc1C (stereo not drawn)	91.5%
COC(=O)CCc1nc2c(C#N)c(-c3ccc(Cl)cc3)ccn2n1	97.2%
COC(=O)C(C)Oc1ccc(-c2nccc(-c3ccccn3)n2)cc1 (stereo not drawn)	83.3%
O=C(CSc1nc2ccccc2c(=O)[nH]1)NCc1ccc(Cl)cc1	89.6%
CCc1ccc(/C=C2/C(=O)N(C)C(=S)N2CC(=O)OC)s1	82.8%
Cc1nc(SCC(=O)N(C)c2ccccc2)[nH]c(=O)c1C	90%
O=C(CSc1ccccn1)NC1CCCCC1	106%
CCOC(=O)CSc1nc(C)c(C)c(=O)[nH]1	101%
O=C(CSc1nccc(=O)[nH]1)Nc1ccc(N2CCOCC2)cc1	103%
Cc1nc(SCC(N)=O)[nH]c(=O)c1C	102%
COC(=O)c1ccc(CNc2c(N3CCCC3)c(=O)c2=O)cc1	100%
CCSc1nc2ccccc2c(=O)[nH]1	90.2%
